Each sequence was assayed against T1, NKX2-6 (Homo sapiens, UniProt A6NCS4 118-204, R150C) (assay: PBM; 200 nM protein, PBS). Conditions: dsDNA, one strand shown.
T1 sequence: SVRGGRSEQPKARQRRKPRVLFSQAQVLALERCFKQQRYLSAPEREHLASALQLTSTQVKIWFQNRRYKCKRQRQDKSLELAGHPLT

Sequence | binding signal
TCACTCAA | 10.9 upbm affinity estimate (log intensity, higher = more binding, comparable within an allelic series)
CACGCCAG | 9.43 upbm affinity estimate (log intensity, higher = more binding, comparable within an allelic series)
CAAGTGGA | 11.6 upbm affinity estimate (log intensity, higher = more binding, comparable within an allelic series)
GCAGCACC | 9.59 upbm affinity estimate (log intensity, higher = more binding, comparable within an allelic series)
CTACTTTA | 11 upbm affinity estimate (log intensity, higher = more binding, comparable within an allelic series)
GGTCAACC | 9.62 upbm affinity estimate (log intensity, higher = more binding, comparable within an allelic series)
CTACCGGC | 9.49 upbm affinity estimate (log intensity, higher = more binding, comparable within an allelic series)
AGGCAGTC | 9.73 upbm affinity estimate (log intensity, higher = more binding, comparable within an allelic series)
GGTCTGCA | 9.86 upbm affinity estimate (log intensity, higher = more binding, comparable within an allelic series)
GGGCCACC | 9.52 upbm affinity estimate (log intensity, higher = more binding, comparable within an allelic series)
GGTCAGAC | 9.52 upbm affinity estimate (log intensity, higher = more binding, comparable within an allelic series)
CGCCCCGC | 9.59 upbm affinity estimate (log intensity, higher = more binding, comparable within an allelic series)
CGCGGGCA | 9.67 upbm affinity estimate (log intensity, higher = more binding, comparable within an allelic series)
ATACTTGG | 10.8 upbm affinity estimate (log intensity, higher = more binding, comparable within an allelic series)
ACCGACGC | 9.5 upbm affinity estimate (log intensity, higher = more binding, comparable within an allelic series)
CCCGCAGC | 9.3 upbm affinity estimate (log intensity, higher = more binding, comparable within an allelic series)
CGGGCGGA | 9.09 upbm affinity estimate (log intensity, higher = more binding, comparable within an allelic series)
GGGGAACC | 9.63 upbm affinity estimate (log intensity, higher = more binding, comparable within an allelic series)
CCCGCCAG | 9.62 upbm affinity estimate (log intensity, higher = more binding, comparable within an allelic series)
ACAGCGGG | 9.46 upbm affinity estimate (log intensity, higher = more binding, comparable within an allelic series)

Sequence | binding signal
CTTGCCGC | 9.53 upbm affinity estimate (log intensity, higher = more binding, comparable within an allelic series)
CAGACGCC | 9.62 upbm affinity estimate (log intensity, higher = more binding, comparable within an allelic series)
GGCGGGAC | 9.37 upbm affinity estimate (log intensity, higher = more binding, comparable within an allelic series)
CCGGACCC | 9.31 upbm affinity estimate (log intensity, higher = more binding, comparable within an allelic series)
CACTTCCA | 11 upbm affinity estimate (log intensity, higher = more binding, comparable within an allelic series)
CACTCTCA | 10.9 upbm affinity estimate (log intensity, higher = more binding, comparable within an allelic series)
AAGCCCCC | 9.33 upbm affinity estimate (log intensity, higher = more binding, comparable within an allelic series)
ACCGTGGA | 9.56 upbm affinity estimate (log intensity, higher = more binding, comparable within an allelic series)
AGAGTGGA | 11 upbm affinity estimate (log intensity, higher = more binding, comparable within an allelic series)
GCCGTGAA | 9.62 upbm affinity estimate (log intensity, higher = more binding, comparable within an allelic series)
AATCCGCC | 9.75 upbm affinity estimate (log intensity, higher = more binding, comparable within an allelic series)
CACTCGTC | 10.8 upbm affinity estimate (log intensity, higher = more binding, comparable within an allelic series)
AAGAAGTG | 11.2 upbm affinity estimate (log intensity, higher = more binding, comparable within an allelic series)
CACTTGTC | 11.4 upbm affinity estimate (log intensity, higher = more binding, comparable within an allelic series)
CCCAGGGG | 9.24 upbm affinity estimate (log intensity, higher = more binding, comparable within an allelic series)
CCCCAACC | 9.37 upbm affinity estimate (log intensity, higher = more binding, comparable within an allelic series)
GACCTGGC | 9.43 upbm affinity estimate (log intensity, higher = more binding, comparable within an allelic series)
CAAGAGGG | 10.9 upbm affinity estimate (log intensity, higher = more binding, comparable within an allelic series)
CCGTAGCG | 9.34 upbm affinity estimate (log intensity, higher = more binding, comparable within an allelic series)
GGCATCCC | 9.47 upbm affinity estimate (log intensity, higher = more binding, comparable within an allelic series)
